Test results taken from ChEMBL document CHEMBL3988442, “University of Dundee, Small-Polar-MMV Screening Library” (2021).

These compounds were tested against AMP-activated protein kinase, AMPK (Homo sapiens) (UniProt P54646+O43741+P54619+Q9UGJ0+Q9Y478+Q13131+Q9UGI9) (assay: AMP-dependent Kinase enzyme assay. An in vitro enzyme assay that detects ADP turnover that is directly proportional to AMPK activity. This uses naive AMPK that is activated during the assay with MK-8722). Settings: 30 µM.
Assay type: functional
Design: scale not given: direction of the effect not stated beside the values

Compared with `CC(C)c1nnc(CN2CCCc3ccc(S(N)(=O)=O)cc32)o1`, `CCn1cnnc1CNS(=O)(=O)N1CCCC1c1ccc(C)o1` (centres undefined) is higher in Percent Effect: 0.503% for the first, 0.967% for the second.

Going from `CC(C)OCCS(=O)(=O)N1CCN(Cc2cccn2C)CC1` to `CS(=O)(=O)NC1CCN(Cc2coc(-c3ccccc3)n2)CC1`, the Percent Effect rises from -4.58% to 0.161%.

Compared with `Cc1nnc(CN(C)CC(=O)N2CCCN(C3CCCC3)CC2)n1C`, `Cc1cc(C(=O)N2CC[C@H](N3CCN(C)CC3)[C@H](CCCO)C2)n(C)n1` is higher in Percent Effect: -11.4% for the first, 10.5% for the second.

Going from `O=C(CCN1CCCO1)N1CC[C@@H](CNC(=O)N2CCCC2)[C@H](O)C1` to `NC(=O)C1CCN(C(=O)CCSCc2ccccc2)CC1`, the Percent Effect rises from -5.68% to 8.64%.

First: COc1cnc(N2CCN(C)CC2)nc1-c1ccnn1C
Second: COCCNC(=O)N1CCN(c2cc(F)ccc2F)CC1
The Percent Effect of the first is lower: 0.474% for the first, 7.95% for the second.

First: COc1ncc(NCc2ccsc2)cc1C(N)=O
Second: COc1nc(C)ccc1CNC(=O)NC(c1ncc(C)s1)C1CC1 (centres undefined)
The Percent Effect of the first is higher: 5.38% for the first, -2.14% for the second.

Going from `Cc1cnn(C2CN(CCOc3ccc(C#N)cc3)C2)c1` to `Cc1nc(CNCc2ccc(OC34CCCN(CC3)C4)cc2)n[nH]1` (centres undefined), the Percent Effect falls from 5.88% to -5.44%.

Going from `Cc1ncc(CNC(=O)NCC(C)Oc2ccccc2F)s1` (centres undefined) to `COc1ccc(C(C)NCCC(N)=O)cc1F` (centres undefined), the Percent Effect falls from 6.1% to -6.1%.

First: O=C1NC(C(=O)NCc2cccnc2Oc2ccc(F)cc2F)CO1 (centres undefined)
Second: O=C(NCc1nncn1C1CC1)c1ccccc1Oc1cccnc1
The Percent Effect of the first is higher: 5.7% for the first, -0.563% for the second.

First: CCn1nc(C)c(NC(=O)CN(C)C(C)c2nccs2)c1C (centres undefined)
Second: Cc1cc(C(F)F)nn1CC(=O)NCc1nccn1C
The Percent Effect of the first is lower: -6.11% for the first, 5.16% for the second.

Going from `CN1C[C@@H]2CC[C@H](CC1=O)N2C(=O)c1ccc(-c2ccccc2)[nH]c1=O` to `O=C(c1ccc2[nH]cnc2c1)N1CCC(COc2ccccn2)CC1`, the Percent Effect falls from 12.5% to -1.03%.

Going from `Cc1nnsc1CN1CC[C@@](O)(C2CCC2)[C@H](C)C1` to `O=C(NC1CCCN(Cc2c(F)cccc2F)C1)c1cnccn1` (centres undefined), the Percent Effect rises from -5.82% to 6.06%.

Going from `O=C(c1cccnc1)N1CCC(Oc2cccc(C(F)(F)F)c2)CC1` to `Cc1cc(NC(=O)C2CCN(c3ncccc3C#N)CC2)no1`, the Percent Effect rises from -1.51% to 4.93%.

First: CO[C@@H]1CC[C@@H](NC(=O)CCc2ccc(Cl)cc2)[C@H]1O
Second: O=C(c1nnn(-c2ccc(Cl)cc2)n1)N(CCO)Cc1ccccc1
The Percent Effect of the first is higher: 8.1% for the first, 3.07% for the second.

Going from `CS(=O)(=O)CC1(CNc2cc(C#N)c3cc(Cl)ccc3n2)CC1` to `CS(=O)(=O)N1CCC(CNc2c(Cl)cccc2C#N)CC1`, the Percent Effect rises from -0.595% to 7.5%.

Going from `CC(C)(C)c1nc(CN2CCCC2c2nnc3ccccn23)no1` (centres undefined) to `O=S(=O)(Cc1nc(C2CC2)no1)c1ccccc1F`, the Percent Effect falls from 6.67% to 1.42%.

Going from `CCN(CCNS(=O)(=O)N1CCOCC1)C(=O)OC(C)(C)C` to `Cc1cc2ccccc2n1CCC(=O)N1CCCC(O)(CN(C)C)CC1` (centres undefined), the Percent Effect falls from 0.848% to 0.58%.

First: CC(C)c1nc(CSc2nnc(-c3cccs3)n2CC(N)=O)no1
Second: CC(C)c1cc(NC(CCO)c2ccccc2)n2nccc2n1 (centres undefined)
The Percent Effect of the first is lower: -6.28% for the first, 13.4% for the second.

First: CCCc1noc(C[S+]([O-])CC(=O)NCc2ccccc2)n1 (centres undefined)
Second: O=C(NC1CCCC1)c1cc(Cn2cnc3ccccc32)on1
The Percent Effect of the first is lower: -0.224% for the first, 0.401% for the second.

In the case of `CN1CCN(c2cccc(NC(=O)NCc3csc(N(C)C)n3)c2)C1=O`, the Percent Effect is reported as -16.7%.
